Data on 9 compounds can be found in PubChem BioAssay (NCI).

This is part of a sample that, as a whole, favours compounds with a hit. Of some 83,000 tested, about 20% had one in any assay.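 Note: values are percent growth. 100 is the growth of untreated cells, values between 100 and 0 indicate rising inhibition; between -100 and 0 indicates cell death.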 A number with no mark means an inactive call. The source made the active and inactive calls. Rule for the calls: active = growth percent below 10; inactive = the rest.

Experiment in all cases: NCI-60 one-dose screen, 48 h (100 = growth as untreated, 0 = no growth, -100 = all killed)
The test system of one experiment is HCT-15 colon. The note with it: 10 µM unless noted.
For the next experiment, the system named is HT29 colon. To be noted: 10 µM unless noted.
The subject of another experiment is SNB-75 CNS. To be noted: 10 µM unless noted.
The next experiment has as its system SNB-19 CNS. The note with it: 10 µM unless noted.
The subject of the next experiment is U251 CNS. To be noted: 10 µM unless noted.
The subject of a further experiment is SK-MEL-5 melanoma. To be noted: 10 µM unless noted.
The next experiment relates to UACC-62 melanoma. The note with it: 10 µM unless noted.
Another experiment deals with LOX IMVI melanoma. To be noted: 10 µM unless noted.
In a further experiment the test system is SK-MEL-28 melanoma. The note with it: 10 µM unless noted.
The next experiment deals with SK-MEL-2 melanoma. The note with it: 10 µM unless noted.
The next experiment relates to EKVX NSCLC. The note with it: 10 µM.
The subject of a further experiment is SN12C renal. To be noted: 10 µM unless noted.
The test system of the next experiment is UO-31 renal. To be noted: 10 µM unless noted.
Another experiment has as its system TK-10 renal. To be noted: 10 µM unless noted.
For the next experiment, the system named is ACHN renal. To be noted: 10 µM unless noted.
Another experiment relates to CAKI-1 renal. The note with it: 10 µM unless noted.
The test system of another experiment is A498 renal. To be noted: 10 µM unless noted.
In a further experiment the test system is CCRF-CEM leukemia. The note with it: 10 µM.
In the next experiment the test system is MOLT-4 leukemia. To be noted: 10 µM unless noted.

In the case of `Clc1ccc(N/N=C/c2ccccn2)nc1`, the growth was 20.6% in the experiment on HCT-15 colon; 27.3% in the experiment on HT29 colon; 21.7% with SNB-75 CNS; 28.2% with SNB-19 CNS; 18.1% with U251 CNS; -66.3% (active) in the experiment with SK-MEL-5 melanoma. Also, the growth with UACC-62 melanoma was -7.02% (active); with LOX IMVI melanoma, -6.42% (active); in the experiment on SK-MEL-28 melanoma, 20%; in the experiment with SK-MEL-2 melanoma it was 37.4%; in the experiment on EKVX NSCLC, 5.55% (active); in the experiment on SN12C renal, 14.4%. Further, the growth was -12% (active) in the experiment on UO-31 renal; 26.7% in the experiment on TK-10 renal; 5.14% (active) in the experiment on ACHN renal; 8.53% (active) with CAKI-1 renal; -3.65% (active) in the experiment with A498 renal; 11.6% in the experiment with CCRF-CEM leukemia. Further, the growth with MOLT-4 leukemia was 5.02% (active).

Take `N#Cc1c2ncccc2c2nnc3cc(Cl)c(Cl)cc3n12`: the growth is 82.9% in the experiment with HCT-15 colon; 95.2% in the experiment on HT29 colon; 67.1% in the experiment with SNB-75 CNS; 101% in the experiment with SNB-19 CNS; 90.6% with U251 CNS; 92.4% in the experiment on SK-MEL-5 melanoma. The growth in the experiment with UACC-62 melanoma was 90.8%; in the experiment with LOX IMVI melanoma, 97.4%; in the experiment with SK-MEL-28 melanoma, 80.9%; in the experiment on EKVX NSCLC, 84.1%; in the experiment with SN12C renal, 110%; in the experiment with UO-31 renal it was 76.3%. Moreover, the growth is 67.7% in the experiment with TK-10 renal; 84.5% in the experiment with ACHN renal; 70.3% with CAKI-1 renal; 115% in the experiment on A498 renal; 98.9% in the experiment on MOLT-4 leukemia.

`COc1cc(-c2nn(-c3ccc(NC(=O)Nc4ccc(Cl)c(C(F)(F)F)c4)cc3)cc2-c2ccncc2)ccc1Cl`: the growth was 9.82% (active) in the experiment with HCT-15 colon; -24.4% (active) in the experiment with HT29 colon; -0.838% (active) with SNB-75 CNS; 30.5% in the experiment on SNB-19 CNS; -3.64% (active) in the experiment with U251 CNS; -58.2% (active) in the experiment with SK-MEL-5 melanoma. For the same compound, the growth is 6.01% (active) in the experiment with UACC-62 melanoma; 11.7% in the experiment with LOX IMVI melanoma; 18.2% in the experiment with SK-MEL-28 melanoma; 3.21% (active) in the experiment on EKVX NSCLC; 26.2% in the experiment on SN12C renal; 24.5% in the experiment with UO-31 renal. For the same compound, the growth was -3.21% (active) with TK-10 renal; 5.32% (active) in the experiment on ACHN renal; -5.53% (active) in the experiment with CAKI-1 renal; 6.77% (active) with A498 renal; 1.77% (active) with MOLT-4 leukemia.

As to `COc1ccc(/C=N/c2cc(C(C)(C)C)nn2-c2ccccc2)cc1`, the growth is 86.8% in the experiment with HCT-15 colon; 99.9% with HT29 colon; 114% in the experiment with SNB-75 CNS; 94.6% with SNB-19 CNS; 97.9% with U251 CNS; 98% in the experiment with SK-MEL-5 melanoma. Besides, the growth is 86.7% in the experiment on UACC-62 melanoma; 99.8% with LOX IMVI melanoma; 111% with SK-MEL-28 melanoma; 124% in the experiment on SK-MEL-2 melanoma; 104% in the experiment with EKVX NSCLC; 102% with SN12C renal. The growth in the experiment on UO-31 renal was 94.5%; in the experiment with TK-10 renal, 117%; with ACHN renal, 95.7%; with A498 renal, 103%; in the experiment with MOLT-4 leukemia, 96%.

As to `COc1ccc(Cn2cc3c(c2-c2ccc(O)cc2)CCc2cnoc2-3)cc1`, the growth is 21.3% with HCT-15 colon; 19.9% with HT29 colon; 19.1% in the experiment on SNB-75 CNS; 47.1% with SNB-19 CNS; 27.6% in the experiment on U251 CNS; 19.2% with SK-MEL-5 melanoma. Moreover, the growth in the experiment on UACC-62 melanoma is 44.5%; in the experiment on LOX IMVI melanoma it was 35.4%; in the experiment on SK-MEL-28 melanoma it was 54.3%; with SK-MEL-2 melanoma, 43.7%; in the experiment on EKVX NSCLC it was 28.3%; with SN12C renal, 40.8%. The growth in the experiment on UO-31 renal is 35.4%; in the experiment on TK-10 renal, 72.8%; in the experiment on ACHN renal, 34.1%; in the experiment with CAKI-1 renal, 15.3%; in the experiment with A498 renal, -1.96% (active); with CCRF-CEM leukemia it was 14.1%. Besides, the growth with MOLT-4 leukemia is 24.3%.

With `CC(C)(CNC1CCCCC1)OC(=O)c1ccccc1`, the growth with HCT-15 colon was 97.7%; in the experiment with HT29 colon, 95.5%; with SNB-75 CNS it was 105%; with SNB-19 CNS it was 103%; with U251 CNS it was 100%; with SK-MEL-5 melanoma it was 97.7%. Moreover, the growth is 106% in the experiment with UACC-62 melanoma; 96.7% in the experiment with LOX IMVI melanoma; 114% in the experiment on SK-MEL-28 melanoma; 116% with SK-MEL-2 melanoma; 95.1% with SN12C renal; 77.2% in the experiment on UO-31 renal. Moreover, the growth in the experiment with TK-10 renal was 104%; with ACHN renal it was 108%; in the experiment on CAKI-1 renal, 102%; with A498 renal, 103%; with CCRF-CEM leukemia, 84.7%; in the experiment on MOLT-4 leukemia, 93.8%.

For `COc1ccc(C2CC(=O)c3c(O)cc(OC4OC(COC5OC(C)C(O)C(O)C5O)C(O)C(O)C4O)cc3O2)cc1O` (stereo not given), the growth in the experiment with HCT-15 colon is 101%; with HT29 colon, 102%; with SNB-75 CNS it was 82.1%; with SNB-19 CNS, 110%; in the experiment with U251 CNS, 104%; in the experiment on SK-MEL-5 melanoma, 104%. Also, the growth in the experiment on UACC-62 melanoma is 111%; in the experiment with LOX IMVI melanoma it was 107%; in the experiment on SK-MEL-28 melanoma it was 124%; with SK-MEL-2 melanoma, -1.88% (active); with EKVX NSCLC, 100%; in the experiment on SN12C renal it was 108%. Further, the growth was 95.3% with UO-31 renal; 110% in the experiment with TK-10 renal; 105% in the experiment on CAKI-1 renal; 132% in the experiment with A498 renal; 106% in the experiment on CCRF-CEM leukemia; 113% with MOLT-4 leukemia.

For the compound `C=CCNC(=S)NNc1ccc([N+](=O)[O-])cn1`, the growth with HCT-15 colon is 100%; in the experiment on HT29 colon, 90.5%; with SNB-75 CNS it was 81.8%; with SNB-19 CNS, 103%; in the experiment on U251 CNS it was 101%; in the experiment on SK-MEL-5 melanoma, 94.3%. Besides, the growth in the experiment with UACC-62 melanoma was 99.3%; with LOX IMVI melanoma, 82%; in the experiment on SK-MEL-28 melanoma, 106%; with SK-MEL-2 melanoma, 94.4%; in the experiment on EKVX NSCLC, 99.9%; in the experiment on SN12C renal, 100%. The growth with UO-31 renal was 83.7%; in the experiment on TK-10 renal it was 104%; with ACHN renal it was 104%; in the experiment with CCRF-CEM leukemia, 71.2%; in the experiment on MOLT-4 leukemia it was 99.4%.

With `Cc1ncc(C(=O)Nc2ccc(CN3CCN(C)CC3)c(C(F)(F)F)c2)cc1C#Cc1c(N)ncc2ccccc12`, the growth was -90.8% (active) in the experiment with HCT-15 colon; -89% (active) with HT29 colon; -90.6% (active) in the experiment with SNB-75 CNS; -100% (active) in the experiment with SNB-19 CNS; -99.6% (active) in the experiment with U251 CNS; -99.6% (active) with SK-MEL-5 melanoma. In addition, the growth in the experiment on UACC-62 melanoma is -82.3% (active); with LOX IMVI melanoma, -89.9% (active); in the experiment with SK-MEL-28 melanoma it was -96.5% (active); in the experiment on EKVX NSCLC, -89.5% (active); in the experiment with SN12C renal it was -99.1% (active); in the experiment with UO-31 renal, -99.1% (active). Moreover, the growth was -99.4% (active) in the experiment with TK-10 renal; -100% (active) with ACHN renal; 2.22% (active) in the experiment on CAKI-1 renal; -98% (active) with A498 renal; -48.3% (active) with CCRF-CEM leukemia; -67.6% (active) in the experiment with MOLT-4 leukemia.
